# Screening data deposited in PubChem by several laboratories.
# Mcl1 Bid PPI: Mcl-1/Bid interaction inhibition; Q07820; TR-FRET Mcl-1/Bid-Dy647 peptide binding, 1536-well; inhibition, % at 21.7 µM; actives 0.97% (n = 220,000); AID 1021;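 active = compounds that cut the binding signal by more than half at the single screening dose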;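 also: His-tagged Mcl-1 with europium anti-His antibody binding Bid BH3 peptide; 0% = Mcl-1 plus peptide wells and 100% = peptide-only wells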
# 14-3-3 Bad PPI: disrupts binding of bovine 14-3-3 zeta to phospho-Bad peptide | P63103 | TR-FRET 14-3-3zeta/Dy647-pBad peptide displacement, 1 h | inhibition, % at 21.7 µM | actives 0.71% (n = 220,000) | AID 781;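 active = inhibition above about 70%, limit read from the data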;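 also: 0% = full 14-3-3 plus peptide FRET controls and 100% = background without 14-3-3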
# Target sequence (P63103 whole entry, looked up): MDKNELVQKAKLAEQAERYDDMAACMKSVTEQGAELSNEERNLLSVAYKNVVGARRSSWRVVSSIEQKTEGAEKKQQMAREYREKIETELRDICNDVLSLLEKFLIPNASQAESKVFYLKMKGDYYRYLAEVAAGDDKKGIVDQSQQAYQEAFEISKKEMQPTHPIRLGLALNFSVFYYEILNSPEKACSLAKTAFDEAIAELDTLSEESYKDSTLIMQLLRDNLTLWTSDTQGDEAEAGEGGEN
# Mcl1-Noxa inh: disrupts binding of human Mcl-1 to Noxa peptide | Q07820 | TR-FRET Mcl-1/Noxa peptide binding, 2 h | inhibition, % at 21.7 µM | actives 1.5% (n = 220,000) | AID 1022;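 active = compounds that cut the protein-peptide binding signal by more than 50% relative to plate controls in a single-dose test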;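 also: His-tagged Mcl-1 with rhodamine Noxa BH3 peptide and terbium anti-His antibody; 0% = Mcl-1 plus Noxa peptide wells and 100% = peptide-only wells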
# Bim-Mcl-1: inhibitors of Bim-Mcl-1 interaction, human. Q07820. Bead-based flow cytometry, Bim peptide-Mcl-1 binding. inhibition, % at 10 µM. actives 0.1% (n = 190,000). AID 1009; in the data active = inhibition above about 40%;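 also: 0% = no compound tracer wells and 100% = peptide blocker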
# eIF4E 4G PPI: inhibitors of eIF4E and eIF4G interaction in translation initiation; TR-FRET eIF4E-eIF4GI(517-606) binding, 2 h; AID 782; inhibition, % at 21.7 µM; actives 0.37% (n = 220,000); P63073+Q04637;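 active = inhibition above about 30%, limit read from the data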;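 also: 0% = full FRET control wells and 100% = background wells lacking eIF4GI fragment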
# Hck Nef HTS: human Hck-Nef kinase inhibition; actives 0.68% (n = 220,000); AID 463187; inhibition, % at 20 µM; P08631; Recombinant Hck-YEEI plus Nef, Z-Lyte FRET kinase assay;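 active = Hck-Nef kinase inhibition above about 50%, limit read from the data; inactive = inhibition below that limit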;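 also: 0% = DMSO with Hck plus Nef and 100% = Hck alone without Nef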
# * marks the source's active call; other numbers are inactive results; x = no result shown; [ ] = dose if it differs, or a comment. Rows were chosen to be rich in hits. Some 3.5% of all compounds tested hit in one or more screens of this group.
SMILES,Mcl1 Bid PPI,14-3-3 Bad PPI,Mcl1-Noxa inh,Bim-Mcl-1,eIF4E 4G PPI,Hck Nef HTS
O=[N+]([O-])c1cc(Cl)cc(/C=N\Nc2ccccn2)c1O,73*,1,-11,0,-14,4
CCN1CCN(C(c2cccs2)C(C)NC(=O)c2ccccc2)CC1 (stereo unspecified),-15,11,-26,-4,-4,17
CCOC(=O)C1=C(Cc2ccc(OC)cc2)C(=O)c2ccccc2C1=O,1,-16,37,0,3,-8
Cc1ccc(S(=O)(=O)N/N=C/c2cnn(C)c2C)cc1,70*,-11,4,-8,-6,1
COc1cc(/C=C/C(=O)OCC(=O)NCc2cccs2)ccc1OCC#N,-19,-8,26,-1,-6,-1
O=c1ccc2c(o1)/C(=C/C=C(Cl)Cl)CCC2,59*,21,49,0,6,2
O=C(Cc1ccc([N+](=O)[O-])cc1)N1N=C(C2CC2)CC1(O)C(F)(F)F (stereo unspecified),-1,91*,8,0,1,-13
O=C(CSCc1ccccc1Br)N/N=C/c1ccccc1C(=O)O,-38,83*,14,0,-3,6
C#CCSc1nnnn1-c1cccc(Cl)c1,-11,-5,0,x,0,13
Cc1ccccc1-c1cc2nc(-c3ccc([N+](=O)[O-])cc3)cc(=O)n2[nH]1,-60,-19,-12,0,6,23
COc1ccc(/C=N/NC(=O)c2ccc(-c3ccccc3)cc2)cc1O,-5,-4,40,-3,-18,0
Cc1nn(-c2ccccc2C(=O)O)c(=O)c2ccccc12,88*,82*,x,-4,-3,1
Nc1ccc(N(c2ccccc2)c2ccc(N)cc2)cc1,-35,-20,35,0,41*[fluorescence artefact?],1
COCCn1c(SCC(=O)Nc2ccccc2C)nc2c(oc3ccccc32)c1=O,54*,30,5,-4,8,2
Cn1nc(-c2ccc(Cl)cc2)c2cc(C(=O)NCCN3CCOCC3)sc21,94*,8,11,3,-1,2
O=[N+]([O-])c1cccc(-c2cn3nc(-c4ccccc4)c(-c4ccccc4)nc3n2)c1,-8,-4,-7,x,0,-68
CCN(CC)CCn1c2ccc(F)cc2c2nc(C)sc21,53*,27,42,9,1,-17
Cc1ccc(NC(=O)COC(=O)CNC(=O)c2ccco2)cc1,-24,-3,8,2,0,-5
CCOc1ccccc1N1CCN(C/C=C/c2ccc(N(C)C)cc2)CC1,-20,78*[fluorescence artefact?],-15,1,3,-26
CCCN(CCC)S(=O)(=O)c1ccc(NS(=O)(=O)c2ccc(F)cc2)cc1,25,6,20,-2,-1,0
CS(=O)(=O)Oc1ccc(Br)cc1/C=C1/N=C(c2ccco2)OC1=O,10,24,-3,-5,3,2
Cn1c(SCc2ccccc2)nnc1-c1ccco1,0,-3,-1,0,1,15
O=C(CCc1ccccc1)Nc1ccc(N2CCOCC2)cc1,-13,-13,53*,-4,1,-10
CCNc1ccc(S(N)(=O)=O)cc1[N+](=O)[O-],2,23,51*,-5,-4,0
COCCN1C(=O)/C(=C/c2ccc(OCc3ccc(C(=O)O)cc3)c(OC)c2)SC1=Nc1ccccc1,-57,-2,64*,-1,8,0
SMILES,Mcl1 Bid PPI,14-3-3 Bad PPI,Mcl1-Noxa inh,Bim-Mcl-1,eIF4E 4G PPI,Hck Nef HTS
O=C1c2ccccc2C(=O)c2c([N+](=O)[O-])ccc(O)c21,-21,7,32,x,-2,29
CC(CN1CCN(C)CC1)OC(=O)c1ccc(F)cc1 (stereo unspecified),-3,91*,17,-2,2,-26
OCCNNC(=S)NC1CC2C=CC1C2 (stereo unspecified),-134,-4,-36,x,-3,8
COc1ccc(C(c2nnnn2C2CCCC2)N2CCN(c3ccccc3)CC2)cc1 (stereo unspecified),-18,-1,-9,-2,-5,-13
COC1=CC(=O)CC(C)C12Oc1c(Cl)c(OC)cc(OC)c1C2=O (stereo unspecified),1,77*,-66,0,4,4
C[C@@H](c1ncncc1F)[C@](O)(Cn1cncn1)c1ccc(F)cc1F,0,0,1,-1,3,x
C[N+](C)(C)c1ccc(/C=N/Nc2nc(Cl)c(C#N)c(Cl)c2Cl)cc1,91*,40,37,-4,30*[fluorescence artefact?],2
N=c1n(Cc2ccccc2)c2ccccc2n1CC(O)COc1ccccc1 (stereo unspecified),64*,10,19,1,1,3
CC1CCCC(NC(=O)COC(=O)CCC2CCCC2)C1C (stereo unspecified),-37,1,1,-7,5,-2
FC(F)(F)c1ccc(C2NCCc3sccc32)cc1 (stereo unspecified),-12,-14,9,-3,3,21
Oc1ccc(-c2nc3ccccc3s2)c(O)c1,4,8,37,x,1,163*
COc1ccc(CCn2c(=O)[nH]c3cc(C(=O)N4CCN(c5ccccn5)CC4)ccc3c2=O)cc1OC,-2,-7,-2,0,1,2
CCOc1ccc(NC(=O)CCCOc2cc(=O)n(C)c3ccccc23)cc1,2,4,3,-4,2,0
Cc1cc(C)nc(NCC(O)CNc2ccccc2C)n1 (stereo unspecified),-14,3,-6,-3,-1,-2
CC(NC(=O)COC(=O)CC(c1ccccc1)c1ccccc1)c1ccccc1 (stereo unspecified),7,7,9,-3,2,1
COc1cc(OC)c(OC)cc1CNCCSc1nnnn1C,-46,-3,5,0,1,13
